# Source: PubChem
# Sampled rows, rich in hits. Any-hit rate of the full collection: about 11%.
# HPGD block = qHTS Assay for Inhibitors of HPGD (15-Hydroxyprostaglandin Dehydrogenase) | 15-hydroxyprostaglandin dehydrogenase [NAD(+)] (Homo sapiens), P15428 | purified HPGD, NADH fluorescence kinetic, PGE2 substrate | Potency, µM, hits mostly inhibitors | 150,000 tested, 4.3% active
#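 20 nM HPGD preincubated 15 min at room temperature with compound in 50 mM Tris-HCl pH 8, 0.01% Tween 20. Started with 1 mM NAD+ and 30 uM prostaglandin E2; NADH fluorescence (360/450 nm) read 5 times over 30-s intervals, last minus first.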
# PNC assembly inh = High Content Assay for Compounds that inhibit the Assembly of the Perinucleolar Compartment; AID 2417, 2010; 140,000 tested, 3.1% active; PC3M PTB-GFP, PNC prevalence imaging, 16 h; hits give low values; activity change (PNC), negative = inhibition, % at 10 µM;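 active = readout at or below -70, meaning at least 70% loss of cells showing the perinucleolar compartment, a nuclear body marking cancer cells; inconclusive = readout between -30 and a set limit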
#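 PC3M cells stably expressing PTB-GFP, 750–1000 cells/well, treated 16 h at 37 °C with compound (23 nl of library stock), in duplicate. After paraformaldehyde fixation and Hoechst stain, imaged at 20x; PNC prevalence scored by image analysis.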
# ALDH1A1 block = qHTS Assay for Inhibitors of Aldehyde Dehydrogenase 1 (ALDH1A1) | Purified ALDH1A1, NADH fluorescence, propionaldehyde substrate | Potency, µM (highest dose often 75.3 µM), hits mostly inhibitors | Aldehyde dehydrogenase 1A1 (Homo sapiens), P00352 | 220,000 tested, 7.3% active
# Target sequence (P00352 whole entry, looked up): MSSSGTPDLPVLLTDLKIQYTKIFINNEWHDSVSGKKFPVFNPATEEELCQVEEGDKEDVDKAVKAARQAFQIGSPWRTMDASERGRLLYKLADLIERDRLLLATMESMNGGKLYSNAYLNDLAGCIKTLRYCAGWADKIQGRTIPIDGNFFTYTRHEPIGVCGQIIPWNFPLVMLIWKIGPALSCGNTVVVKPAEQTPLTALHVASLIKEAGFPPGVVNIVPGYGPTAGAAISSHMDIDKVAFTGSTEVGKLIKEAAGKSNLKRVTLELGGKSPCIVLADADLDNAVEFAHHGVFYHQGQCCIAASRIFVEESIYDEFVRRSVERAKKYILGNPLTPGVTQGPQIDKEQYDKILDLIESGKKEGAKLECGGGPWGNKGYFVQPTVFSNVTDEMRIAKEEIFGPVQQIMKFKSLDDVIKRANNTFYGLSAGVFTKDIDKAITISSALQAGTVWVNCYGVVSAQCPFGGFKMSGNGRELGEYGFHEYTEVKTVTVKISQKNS
# Numbers stand for hits; . = inactive; ? = inconclusive; / = not tested or not shown; [ ] = dose if it differs, or a comment. Unless noted, calls come from the whole dose curve; as a rule, active = well fitted inhibition curve with a large enough effect (not every such curve was filed as active); inconclusive = small, poorly fitted or top-dose-only effect, or another doubt; inactive = no such curve, though single readings can be large or run the other way.
SMILES,HPGD block,PNC assembly inh,ALDH1A1 block
CCOc1ccc(S(=O)(=O)N/N=C2/CCCC(=O)C2)cc1,.,?,?
O=[N+]([O-])c1ccc(Nc2nc(NC3CCCCC3)nc(N3CCCC3)n2)cc1,/,/,13µM
COc1ccccc1CNC(=O)C1CC(=O)N(C2CCCC2)C1 (centres undefined),.,.,.
COc1ccc(C2CC(=O)N(CC(=O)NCC3CCCO3)c3ccccc3S2)cc1 (centres undefined),/,/,.
COc1ccccc1N1CCN(C(=O)Cn2nc(C(F)(F)F)c3c2CCC3)CC1,.,.,.
COC(=O)c1sccc1NC(=O)CN(C)NS(=O)(=O)c1ccc(F)cc1,.,.,1µM
O=Cc1ccc(Sc2nnc(-c3ccccc3)o2)c([N+](=O)[O-])c1,14.1µM,.,7.94µM
Cc1sc2nc(NCCO)[nH]c(=O)c2c1C,.,.,.
COC(=O)c1ccc(CNC(=O)COC(=O)c2ccc(N(C)C)cc2)cc1,/,/,.
O=C(Nc1ccccc1)c1ccc(NC2CCCCC2)c(S(=O)(=O)N2CCOCC2)c1,?,.,?
CCn1c(C(=O)NCCCN2CCc3ccccc3C2)cc2sccc21,.,?,.
O=C(CSc1n[nH]c(-c2ccccc2)n1)Nc1ncccn1,/,/,.
Clc1ccc(-c2nc(N3CCCCC3)nc3ccccc23)cc1,.,-100,.
CS(=O)(=O)N(CC(=O)Nc1ccc(CC#N)cc1)c1ccc(C23CC4CC(CC(C4)C2)C3)cc1,.,.,.
O=C(COC(=O)c1ccc(CO)cc1)NCc1cccs1,32µM,.,.
CCOc1ccc(N2CC(C(=O)Nc3ccc(N4CCOCC4)cc3)CC2=O)cc1 (centres undefined),.,.,.
COc1ccc(-c2noc(CSc3nc(-c4ccccc4)cc(=O)[nH]3)n2)cc1,.,?,.
O=C(NCC(=O)N(Cc1ccco1)C(C(=O)NC1CCCCC1)c1cccnc1)c1ccco1 (centres undefined),.,.,.
Cc1cccc(NC(=O)CSc2nnc(-c3ccco3)c(-c3ccco3)n2)c1,/,/,7.94µM
CCCNC(=O)c1ccc2c(c1)ncn2-c1ccccc1OC,17.8µM,?,.
COc1cccc(NC(=S)N2CCn3cccc3C2c2cccnc2)c1 (centres undefined),/,/,14µM
O=C(O)CN1C(=O)/C(=C/c2ccc(SCc3ccccc3)o2)SC1=S,/,/,3.55µM
C=CCn1c(SCc2nc3ccccc3[nH]2)nnc1-c1cccc(OC)c1,.,.,.
O=C(Nc1cccc(Cl)c1N1CCCC1)c1cccc(-c2cc3ccccc3oc2=O)c1,.,.,.
COc1ccc(C(=O)/C=C/C(=O)N(Cc2ccccc2)C(C(=O)NC2CCCCC2)c2ccncc2)c(O)c1 (centres undefined),.,-86,.
SMILES,HPGD block,PNC assembly inh,ALDH1A1 block
Cc1nc(Nc2ccccc2)c2nc(-c3ccccc3)n(CCCN3CCCCC3C)c2n1 (centres undefined),.,/,.
O=C(O)/C=C(\CC(=O)O)C(=O)O,.,/,.[13.5 µM]
CCN(CCCNC(=O)CCNC(=O)Cn1cnc2ccccc2c1=O)c1ccccc1,/,.,?
Cc1ccc(C)c2sc(NC(=O)c3nc4ccccc4s3)nc12,.,.,.
Cc1ccc(CSc2nnc(-c3ccc(NS(=O)(=O)c4ccccc4)cc3)o2)cc1,.,.,.
Cc1ccc(Nc2cc(C)nc3nc(C)nn23)c(C)c1,.,.,.
CCOC(=O)CSc1nc2sc(C)c(C)c2c(=O)[nH]1,3.55µM,.,.
COc1ccc(CCNC2=C(Cl)C(=O)N(CCc3ccccc3)C2=O)cc1OC,.,.,?
O=C(NCCN1CCOCC1)/C(=C\c1ccc(Br)cc1)NC(=O)c1cccs1,.,?,.
Cc1c(Cl)c([N+](=O)[O-])nn1CCCC(=O)Nc1sc2c(c1C#N)CCC2,?,?,13µM
CCn1c(C)c(C(C)=O)c(N2CCN(c3ccccc3)CC2)nc1=S,.,?,11µM
Fc1ccc(-n2c(-c3ccc4c(c3)OCO4)n[nH]c2=S)cc1Cl,10µM,.,?
CCOc1cc(/C=N/NC(N)=O)cc(Br)c1OCC(=O)Nc1cccc2ccccc12,.,.,.
C=CC[C@@H]1C=C[C@@H](O/N=C\C[C@@H]2C=C[C@H](OC(C)=O)[C@H](COC(C)=O)O2)[C@@H](CO)O1,/,/,.[13.5 µM]
O=C(CNC(=S)NC(=O)c1ccc(Cl)cc1)c1ccccc1,.,.,8.9µM
CCCCC(=O)Nc1cccc(NC(=S)NC(=O)COc2ccccc2Cl)c1,.,.,.
CCN(CC)S(=O)(=O)c1cccc(-c2cn3cc(C)ccc3n2)c1,.,.,.
Cc1ccc(N2C(N)=C(C#N)C(c3cccs3)C3=C2CC(C)(C)CC3=O)cc1 (centres undefined),?,.,?
C/C(=N/N=C1/NC(=O)CC(C(=O)Nc2ccccc2)S1)c1cccs1 (centres undefined),.,.,.
CCCCNC(=S)NNC(=O)c1ccco1,.,.,.
